Test results reported in PubChem BioAssay AID1159580 (chemical genetic matrix, 2015).
About 2,000 (36%) of roughly 5,500 compounds were called active. Inconclusive results (about 18%) are left out. Cut-off read from the data, not from the text of the source: active = normalized growth mostly below about 0.91 (no sharp cut-off); inconclusive = no clear call, values can overlap the other calls; inactive = mostly above about 0.92. Some of the results follow.

Test: chemical genetic growth profiling, strain panel (AID 1159580);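 note: tested at 20 µM; growth read once vehicle control cultures reached saturation at 30 °C; 1 = growth at the plate median or of vehicle wells; lower values mean less growth of the strain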
Conditions: S. cerevisiae deletion strains, growth OD

Measured: normalized growth

COc1ccc(C2=C(C(C)=O)C(C)=NC(=S)C2C#N)cc1 (stereo not given)
active: locus YPR135W, strain CTF4, active compounds read low 0.356
inactive: locus YAL013W, strain DEP1, active compounds read low 1.01 | locus YBR229C, strain ROT2, active compounds read low 1.02 | locus YCL061C, strain MRC1, active compounds read low 1.01 | locus YDL101C, strain DUN1, active compounds read low 1.05 | locus YDR150W, strain NUM1, active compounds read low 0.933 | locus YEL061C, strain CIN8, active compounds read low 1.04 | locus YGR078C, strain PAC10, active compounds read low 0.993 | locus YHR030C, strain SLT2, active compounds read low 0.947 | locus YHR087W, strain rtc3, active compounds read low 1.04 | locus YJL187C, strain SWE1, active compounds read low 1 | locus YJR043C, strain POL32, active compounds read low 1.04 | locus YJR075W, strain HOC1, active compounds read low 1.01 | locus YKL190W, strain CNB1, active compounds read low 0.987 | locus YLR039C, strain RIC1, active compounds read low 0.977 | locus YLR058C, strain SHM2 (second series), active compounds read low 0.994 | locus YLR085C, strain ARP6, active compounds read low 0.89 | locus YLR262C, strain YPT6, active compounds read low 0.972 | locus YML094W, strain GIM5, active compounds read low 1.12 | locus YMR219W, strain ESC1, active compounds read low 0.998 | locus YMR263W, strain SAP30, active compounds read low 0.905 | locus YMR307W, strain GAS1, active compounds read low 0.702 | locus YNL128W, strain TEP1, active compounds read low 0.983 | locus YNL153C, strain GIM3, active compounds read low 1.03 | locus YNL298W, strain CLA4 (second series), active compounds read low 0.89 | locus YNL322C, strain KRE1, active compounds read low 1 | locus YNR030W, strain Alg12, active compounds read low 0.987 | locus YOL006C, strain TOP1, active compounds read low 0.754 | locus YPL055C, strain LGE1, active compounds read low 0.97 | locus YPL241C, strain CIN2, active compounds read low 0.943
